# Measured values: PubChem BioAssay (Tox21)
# Values joined by “and” are separate entries in the source; they are usually repeats but may differ in a detail not shown here. Equal values may be shown once. Records with an inconclusive call do not appear. Where a call stands in place of a potency, no number is given. More than one record can exist for a structure, and the calls need not agree. Active and inactive are the calls of the source. Calls follow the shape of the dose curve; as a rule, active = well fitted curve in the direction sought with a large enough effect in the repeat runs; inconclusive = weak or mixed curves; inactive = no such curve, though single readings can be large; an effect the other way counts as inactive or inconclusive.
# How the values were obtained:
# [1] = A CellTox Green Cytotoxicity Assay to monitor cytotoxicity in HEK293 cells - 8 hour (AID 1224884); also: nearly all actives have a fitted effect of over 35% in size; also: potency is read from the fitted curve at half-maximal effect
# Method in brief: (§1)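 Real-time, in one plate: 600 HEK293 cells/well with dead-cell DNA dye, pinned compound after 5 h, 37 C incubation over 40 h; viable cells give no appreciable fluorescence.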
# [2] = qHTS RealTime-Glo MT Cell Viability Assay in HepG2 cells - 16 hour (AID 1224885); also: nearly all actives have a fitted effect of over 50% in size
# Method in brief: (§2)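 HepG2 cells (600/well) were dispensed with RealTime-Glo reagents, incubated 5 h at 37 °C, then treated with compounds in DMSO for up to 40 h. Nonlytic NanoLuc luminescence reflecting viable cells was read at each stated time point.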
# [3] = qHTS RealTime-Glo MT Cell Viability Assay in HEK293 cells - 24 hour (AID 1224886); also: nearly all actives have a fitted effect of over 50% in size; also: potency is read from the fitted curve at half-maximal effect
# Method in brief: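 HEK293 cells seeded with NanoLuc/prosubstrate reagent, rested 5 h at 37 C, then dosed and kept at 37 C up to 40 h. Nonlytic real-time luminescence from viable cells read at 0, 8, 16, 24, 32 and 40 h.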
# [4] = qHTS RealTime-Glo MT Cell Viability Assay in HEK293 cells - 8 hour (AID 1224887); also: top concentration of the series differs between compounds; nearly all actives have a fitted effect of over 50% in size
# Method in brief: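 Kinetic, non-lysing viability readout. Seed HEK293 (600/well) with reagent, incubate 5 h at 37 C/5% CO2, pin 23 nL compound in DMSO, incubate at 37 C, read luminescence at 0, 8, 16, 24, 32, 40 h.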
# [5] = A CellTox Green Cytotoxicity Assay to monitor cytotoxicity in HEK293 cells - 16 hour (AID 1224888); also: nearly all actives have a fitted effect of over 35% in size
# Method in brief: as §1
# [6] = qHTS RealTime-Glo MT Cell Viability Assay in HepG2 cells - 0 hour (AID 1224889); also: nearly all actives have a fitted effect of over 50% in size
# Method in brief: as §2
# [7] = A CellTox Green Cytotoxicity Assay to monitor cytotoxicity in HepG2 cells - 8 hour (AID 1224890); also: nearly all actives have a fitted effect of over 45% in size; also: potency is read from the fitted curve at half-maximal effect
# Method in brief: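 Cytotoxicity was tracked as dead-cell DNA fluorescence in HepG2 cells treated with test compounds at 37 C; each time-point value comes from one kinetic series spanning 0, 8, 16, 24, 32 and 40 h.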
# [8] = qHTS assay to identify small molecule antagonists of the estrogen receptor alpha (ER-alpha) signaling pathway using the BG1 cell line in the presence of 0.1 nM 17-beta-estradiol - cell viability counter screen (AID 1259241); also: nearly all actives have a fitted effect of over 40% in size
# Method in brief: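 VM7Luc4E2 cells (endogenous ER-alpha, 4×ERE-luciferase), hormone-starved 5 days in charcoal-stripped FBS, were treated with compounds plus 0.1 nM 17beta-estradiol for 22 hr at 37C; viability read in same wells as CellTiter-Fluor live-cell protease fluorescence.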
# [9] = qHTS assay to identify small molecule antagonists of the androgen receptor (AR) signaling pathway using the MDA cell line in the presence of 0.5 nM R1881 - cell viability counter screen (AID 1259242); also: nearly all actives have a fitted effect of over 45% in size
# Method in brief: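 Cells seeded at 3,000/well and allowed 5 hr at 37C, 0% CO2 before compound transfer and R1881 (0.5 nM final) addition; 16 hr later, live-cell protease fluorescence indicated cytotoxicity.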
# [10] = target: Androgen receptor (Homo sapiens) (UniProt P10275); assay: qHTS assay to identify small molecule antagonists of the androgen receptor (AR) signaling pathway using the MDA cell line in the presence of 0.5 nM R1881 (AID 1259243); also: nearly all actives have a fitted effect of over 50% in size
# Androgen receptor (Homo sapiens), sequence (P10275 whole entry, looked up): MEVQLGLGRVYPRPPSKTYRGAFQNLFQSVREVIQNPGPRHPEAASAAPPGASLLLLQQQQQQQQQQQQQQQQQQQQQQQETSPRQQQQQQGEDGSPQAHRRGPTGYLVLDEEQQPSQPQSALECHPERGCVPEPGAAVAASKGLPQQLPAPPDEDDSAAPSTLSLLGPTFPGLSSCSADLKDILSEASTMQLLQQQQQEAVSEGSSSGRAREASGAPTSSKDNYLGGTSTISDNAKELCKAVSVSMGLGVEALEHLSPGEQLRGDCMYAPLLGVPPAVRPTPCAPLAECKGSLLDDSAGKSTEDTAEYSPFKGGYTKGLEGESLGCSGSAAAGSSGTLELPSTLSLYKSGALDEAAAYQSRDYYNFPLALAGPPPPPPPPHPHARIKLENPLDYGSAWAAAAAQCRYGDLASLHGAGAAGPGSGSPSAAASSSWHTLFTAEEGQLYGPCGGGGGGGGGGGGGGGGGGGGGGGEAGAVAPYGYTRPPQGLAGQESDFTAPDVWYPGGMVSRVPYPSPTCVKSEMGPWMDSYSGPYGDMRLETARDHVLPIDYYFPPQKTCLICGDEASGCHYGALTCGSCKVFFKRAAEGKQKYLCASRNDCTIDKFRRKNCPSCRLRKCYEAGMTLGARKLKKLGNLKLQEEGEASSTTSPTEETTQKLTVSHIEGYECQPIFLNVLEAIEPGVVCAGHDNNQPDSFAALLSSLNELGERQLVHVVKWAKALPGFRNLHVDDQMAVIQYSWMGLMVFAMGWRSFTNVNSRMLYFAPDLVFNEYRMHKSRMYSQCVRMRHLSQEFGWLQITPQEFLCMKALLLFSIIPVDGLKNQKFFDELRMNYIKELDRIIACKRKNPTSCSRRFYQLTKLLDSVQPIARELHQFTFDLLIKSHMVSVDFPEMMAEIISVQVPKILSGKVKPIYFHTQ
# Method in brief: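 Luminescence from an AR/GR-responsive MMTV-luciferase construct in MDA-kb2 breast carcinoma cells, read 30 min after ONE-Glo, following 16 hr co-treatment with compounds and 0.5 nM R1881.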
Structure (SMILES),Potency [1],outcome [2],Potency [3],outcome [4],Potency [5],outcome [6],Potency [7],Potency [8],outcome [9],Potency [10]
Cc1ccccc1O,inactive,inactive,inactive,inactive,inactive,inactive,inactive,inactive,inactive,
Nc1ccccc1C(=O)O,inactive,inactive,inactive,inactive,inactive,inactive,inactive,inactive,inactive,
CC(Br)C(=O)O (stereo not drawn),inactive,inactive,inactive,inactive,inactive,inactive,inactive,inactive,inactive,
C#CC(C)(C)NC(=O)c1cc(Cl)cc(Cl)c1,inactive,inactive,inactive,inactive,inactive,inactive,inactive,inactive,inactive,
CN(N=O)c1ccccc1,inactive,inactive,inactive,inactive,inactive,inactive,inactive,inactive,inactive,
CC(Oc1ccc(Cl)cc1Cl)C(=O)O (stereo not drawn),inactive,inactive,inactive,inactive,inactive,inactive,inactive,inactive,inactive,
Cc1cc(Cl)ccc1O,inactive,inactive,inactive,inactive,inactive,inactive,inactive,inactive,inactive,
CCC[CH2][Sn]([Cl])([Cl])[Cl],inactive,inactive,inactive,inactive,inactive,inactive,inactive,inactive,inactive,
CCOP(OCC)OCC,inactive,inactive,inactive,inactive,inactive,inactive,inactive,inactive,inactive,
O=NN1CCCCCCC1,inactive,inactive,inactive,inactive,inactive,inactive,inactive,inactive,inactive,
Clc1cccc(Cl)c1Cl,inactive,inactive,inactive,inactive,inactive,inactive,inactive,inactive,inactive,
COC(=O)NC(=S)Nc1ccccc1NC(=S)NC(=O)OC,inactive,inactive,inactive,inactive,inactive,inactive,inactive,inactive,inactive,
CCNc1nc(NC(C)(C)C)nc(SC)n1,inactive,inactive,43.1 µM (active),inactive,inactive,inactive,inactive,inactive,inactive,
CC(C)NC(=O)N1CC(=O)N(c2cc(Cl)cc(Cl)c2)C1=O,inactive,inactive,inactive,inactive,inactive,inactive,inactive,inactive,inactive,
Nc1c(Cl)c(Cl)nc(C(=O)O)c1Cl,inactive,inactive,inactive,inactive,inactive,inactive,inactive,inactive,inactive,
O=NN1CCCC1,inactive and 21.9 µM (active),inactive,inactive,inactive,inactive,inactive,inactive and 38.9 µM (active),inactive,inactive,
O=C1CCCN1,inactive,inactive,inactive,inactive,inactive,inactive,inactive,inactive,inactive,
Nc1ccc(Cc2ccc(N)cc2)cc1,inactive,inactive,inactive,inactive,inactive,inactive,inactive,inactive,inactive,
CN1C(=O)CN=C(c2ccccc2)c2cc(Cl)ccc21,inactive,inactive,inactive,inactive,inactive,inactive,inactive,inactive,inactive,
CCCCOC(=O)c1ccccc1C(=O)OCCCC,inactive,inactive,inactive,inactive,inactive,inactive,inactive,inactive,inactive,
CC1C=[C-]C=C1.[C-]#[O+].[C-]#[O+].[C-]#[O+].[Mn],inactive,inactive,inactive,inactive,inactive,inactive,inactive,inactive,inactive,
CN(C)CCO,inactive,inactive,inactive,inactive,inactive,inactive,inactive,inactive,inactive,
CC1OC(C)OC(C)O1 (stereo not drawn),inactive,inactive,inactive,inactive,inactive,inactive,inactive,inactive,inactive,
CCN(CC)CCO,inactive,inactive,inactive,inactive,inactive,inactive,inactive,inactive,inactive,
O=c1[nH]c2ccccc2c(=O)o1,inactive,inactive,inactive,inactive,inactive,inactive,inactive,inactive,inactive,
Clc1ccccc1Cl,inactive,inactive,inactive,inactive,inactive,inactive,inactive,inactive,inactive,
O=C(O)c1ccccn1,inactive,inactive,inactive,inactive,inactive,inactive,inactive,inactive,inactive,

Structure (SMILES),Potency [1],outcome [2],Potency [3],outcome [4],Potency [5],outcome [6],Potency [7],Potency [8],outcome [9],Potency [10]
CC(C)C1(C)N=C(c2nc3ccccc3cc2C(=O)O)NC1=O (stereo not drawn),inactive,inactive,inactive,inactive,inactive,inactive,inactive,inactive,inactive,
CCC(C)(CC)c1cc(NC(=O)c2c(OC)cccc2OC)on1,inactive,inactive,inactive,inactive,inactive,inactive,inactive,inactive,inactive,
CCCCCCCCCl,inactive,inactive,inactive,inactive,inactive,inactive,inactive,inactive,inactive,
c1ccc2c(c1)oc1ccccc12,inactive,inactive,inactive,inactive,inactive,inactive,inactive,inactive,inactive,
Cc1cc(-c2cc(C)c(N)c(C)c2)cc(C)c1N,inactive,inactive,inactive,inactive,inactive,inactive,inactive,inactive,inactive,
c1ccc2c(c1)Oc1ccccc1O2,inactive,inactive,inactive,inactive,inactive,inactive,inactive,inactive,inactive,
OCCN(CCO)CCO,inactive,inactive,inactive,inactive,inactive,inactive,inactive,inactive,inactive,
CC(C)(C)OOC(C)(C)C,inactive,inactive,inactive,inactive,inactive,inactive,inactive,inactive,inactive,
CCCN(CCC)N=O,inactive,inactive,inactive,inactive,inactive,inactive,inactive,inactive,inactive,
CCC[N+](=O)[O-],inactive,inactive,inactive,inactive,inactive,inactive,inactive,,inactive,
CON(C)C(=O)Nc1ccc(Cl)c(Cl)c1,inactive,inactive,inactive and 43.6 µM (active),inactive,inactive,inactive,,inactive,inactive,
COC(=O)c1ccccc1C(=O)OC,inactive,inactive,inactive,inactive,inactive,inactive,inactive,inactive,inactive,
CCCCN(CC)C(=O)SCCC,inactive,inactive,inactive,inactive,inactive,inactive,inactive,inactive,inactive,inactive
COC(=O)c1ccccc1N,inactive,inactive,inactive,inactive,inactive,inactive,inactive,inactive,inactive,
O=c1ccc(=O)[nH][nH]1,inactive,inactive,inactive,inactive,inactive,inactive,inactive,inactive,inactive,inactive
Nc1ccc(Br)cc1,inactive,inactive,inactive,inactive,inactive,inactive,inactive,inactive,inactive,
c1ccc(OP(Oc2ccccc2)Oc2ccccc2)cc1,inactive,inactive,inactive,inactive,inactive,inactive,inactive,inactive,inactive,
COP(N)(=O)SC (stereo not drawn),inactive,inactive,inactive,inactive,inactive,inactive,inactive,inactive,inactive,
CC(C#N)CCC#N (stereo not drawn),inactive,inactive,inactive,inactive,inactive,inactive,,inactive,inactive,
CN=C=S,inactive,inactive,inactive,inactive,inactive,inactive,,inactive,inactive,
C[C@]12CC[C@H]3[C@@H](CC[C@@]45O[C@@H]4C(O)=C(C#N)C[C@]35C)[C@@H]1CC[C@@H]2O,inactive,inactive,inactive,inactive,inactive,inactive,inactive,inactive,inactive,
Cc1ccc(N)cc1N,inactive,inactive,inactive,inactive,inactive,inactive,inactive,inactive,inactive,
CC(=O)C=C(C)C,inactive,inactive,inactive,inactive,inactive,inactive,,inactive,inactive,
Cc1ccc([N+](=O)[O-])cc1C,inactive,inactive,inactive,inactive,inactive,inactive,,inactive,inactive,
BrCCBr,inactive,inactive,inactive,inactive,inactive,inactive,inactive,inactive,inactive,
ClCc1cccnc1,inactive,inactive,inactive,inactive,inactive,inactive,inactive,inactive,inactive,
